This is one part of a sample in which the strongest signals are shown more often than they occur.
Assays:
Experiment in all cases: glycan array binding signal (z-score within array); higher = stronger binding
Details in all cases: glycan notation: IUPAC condensed, linker removed
[1] = biological target: Fuc(a1-2)Gal(b1-3)GalNAc(b1-3)Gal
Outline: (§1)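 Glycan array data were curated from 3228 arrays in the Consortium for Functional Glycomics database and kept only where the protein sequence was available. Glycan names were converted to IUPAC-condensed notation, and columns mapping to the same glycan were averaged. The binding signal is a within-array Z-score, averaged across arrays of the same protein sequence at different concentrations or buffers and across linkers. Negative Z-scores can be read as non-binding.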

[2] = biological target: Fuc(a1-2)Gal(b1-4)GlcNAc(b1-2)Man(a1-3)[Fuc(a1-2)Gal(b1-4)GlcNAc(b1-2)Man(a1-6)]Man(b1-4)GlcNAc(b1-4)GlcNAc
Outline: as §1

[3] = biological target: Fuc(a1-2)Gal(b1-4)[Fuc(a1-3)]GlcNAc
Outline: as §1

[4] = biological target: Fuc(a1-2)[Gal(a1-3)]Gal(b1-4)Glc
Outline: as §1

[5] = biological target: Fuc(a1-2)[GalNAc(a1-3)]Gal(b1-4)GlcNAc(b1-3)Gal(b1-4)GlcNAc(b1-3)Gal(b1-4)GlcNAc
Outline: as §1

Gal(a1-3)Gal = biological target: Gal(a1-3)Gal
Outline: as §1

[6] = biological target: Gal(a1-3)Gal(b1-4)GlcNAc(b1-3)GalNAc
Outline: as §1

[7] = biological target: Gal(a1-3)Gal(b1-4)[Fuc(a1-3)]GlcNAc(b1-2)Man(a1-3)[Gal(a1-3)Gal(b1-4)[Fuc(a1-3)]GlcNAc(b1-2)Man(a1-6)]Man(b1-4)GlcNAc(b1-4)GlcNAc
Outline: as §1

Gal(a1-3)GalNAc = biological target: Gal(a1-3)GalNAc
Outline: as §1

Gal(b1-3)Gal(b1-4)GlcNAc = biological target: Gal(b1-3)Gal(b1-4)GlcNAc
Outline: as §1

[8] = biological target: Gal(b1-3)GlcNAc(b1-2)Man(a1-3)[Gal(b1-3)GlcNAc(b1-2)Man(a1-6)]Man(b1-4)GlcNAc(b1-4)[Fuc(a1-6)]GlcNAc
Outline: as §1

[9] = biological target: Gal(b1-4)GlcNAc(b1-2)Man(a1-3)[Gal(b1-4)GlcNAc(b1-2)Man(a1-6)]Man(b1-4)GlcNAc(b1-4)GlcNAc
Outline: as §1

[10] = biological target: Gal(b1-4)GlcNAc(b1-2)Man(a1-3)[Gal(b1-4)GlcNAc(b1-2)Man(a1-6)]Man(b1-4)GlcNAc(b1-4)[Fuc(a1-6)]GlcNAc
Outline: as §1

[11] = biological target: Gal(b1-4)GlcNAc(b1-3)Gal(b1-4)GlcNAc(b1-3)Gal(b1-4)GlcNAc
Outline: as §1

[12] = biological target: Gal(b1-4)GlcNAc(b1-3)Gal(b1-4)[Fuc(a1-3)]GlcNAc(b1-3)Gal(b1-4)[Fuc(a1-3)]GlcNAc
Outline: as §1

[13] = biological target: Gal(b1-4)GlcNAc(b1-3)[GlcNAc(b1-6)]Gal(b1-4)GlcNAc
Outline: as §1

Gal6S(b1-4)Glc6S = biological target: Gal6S(b1-4)Glc6S
Outline: as §1

GalNAc(a1-3)Gal = biological target: GalNAc(a1-3)Gal
Outline: as §1

[14] = biological target: GlcNAc(a1-4)Gal(b1-4)GalNAc
Outline: as §1

[15] = biological target: GlcNAc(a1-4)Gal(b1-4)GlcNAc(b1-3)Gal(b1-4)[Fuc(a1-3)]GlcNAc(b1-3)Gal(b1-4)[Fuc(a1-3)]GlcNAc
Outline: as §1

[16] = biological target: GlcNAc(b1-2)Man(a1-3)[GlcNAc(b1-2)Man(a1-6)]Man(b1-4)GlcNAc(b1-4)[Fuc(a1-6)]GlcNAc
Outline: as §1

[17] = biological target: Man(a1-3)[Man(a1-6)]Man(a1-6)[Man(a1-2)Man(a1-3)]Man(b1-4)GlcNAc(b1-4)GlcNAc
Outline: as §1

[18] = biological target: Neu5Ac(a2-3)Gal(b1-4)GlcNAc(b1-3)Gal(b1-4)GlcNAc
Outline: as §1

[19] = biological target: Neu5Ac(a2-3)Gal(b1-4)[Fuc(a1-3)]GlcNAc
Outline: as §1

[20] = biological target: Neu5Ac(a2-3)GalNAc(b1-4)GlcNAc
Outline: as §1

Neu5Ac(a2-6)Gal = biological target: Neu5Ac(a2-6)Gal
Outline: as §1

[21] = biological target: Neu5Gc(a2-3)Gal(b1-4)[Fuc(a1-3)]GlcNAc
Outline: as §1

[22] = biological target: Neu5Gc(b2-6)Gal(b1-4)GlcNAc
Outline: as §1

Kdn(a2-3)Gal(b1-4)Glc = biological target: Kdn(a2-3)Gal(b1-4)Glc
Outline: as §1

[23] = biological target: Kdn(a2-3)Gal(b1-4)[Fuc(a1-3)]GlcNAc
Outline: as §1

Man(a1-3)[Man(a1-6)]Man = biological target: Man(a1-3)[Man(a1-6)]Man
Outline: as §1

[24] = biological target: Neu5Ac(a2-3)Gal(b1-3)GlcNAc(b1-3)GalNAc
Outline: as §1

[25] = biological target: Neu5Ac(a2-3)Gal(b1-4)[Fuc(a1-3)]GlcNAc(b1-3)Gal(b1-4)[Fuc(a1-3)]GlcNAc(b1-3)Gal(b1-4)[Fuc(a1-3)]GlcNAc
Outline: as §1

[26] = biological target: Neu5Ac(a2-3)Gal(b1-4)[Fuc(a1-3)]GlcNAc(b1-3)GalNAc
Outline: as §1

[27] = biological target: Neu5Ac(a2-3)Gal6S(b1-4)[Fuc(a1-3)]GlcNAc
Outline: as §1

Neu5Ac(a2-6)Gal(b1-4)Glc = biological target: Neu5Ac(a2-6)Gal(b1-4)Glc
Outline: as §1

[28] = biological target: Neu5Ac(a2-6)Gal(b1-4)GlcNAc(b1-2)Man(a1-6)[Gal(b1-4)GlcNAc(b1-2)Man(a1-3)]Man(b1-4)GlcNAc(b1-4)GlcNAc
Outline: as §1

[29] = biological target: Neu5Ac(a2-6)Gal(b1-4)GlcNAc(b1-2)Man(a1-6)[Man(a1-3)]Man(b1-4)GlcNAc(b1-4)GlcNAc
Outline: as §1

[30] = biological target: Neu5Ac(a2-8)Neu5Ac(a2-3)[Gal(b1-3)GalNAc(b1-4)]Gal(b1-4)Glc
Outline: as §1

[31] = biological target: Neu5Ac(a2-8)Neu5Ac(a2-8)Neu5Ac(a2-8)Neu5Ac(a2-3)[GalNAc(b1-4)]Gal(b1-4)Glc
Outline: as §1

[32] = biological target: Neu5Ac9Ac(a2-3)Gal(b1-3)GlcNAc
Outline: as §1

B1: SRS6 (Toxoplasma gondii), Q9NH12 (protein)
chain: MARTGSMQQRRGGFQTTARMLMAVCVSGVLLLSSGPSSANKLTEGQQNQNSGPGAATQEGPTIEGAVAKCVLKTTAAENGSSRAKNTTGLTLSKENLVVSLQCSGEKNAIVPKDQKKVCSAAPNAKVADCKGADTDKQVTLKSLLGTSGDIQWEKTIVSTDNKGEVMTLKIKESELPLFDKAFFVGCEEDKAQTRTSQATECKVNVSVKARPSTVGENNVVTCAYGKDSNPRPLEVEMSADNDTLTIDCGTDGSLKPTKYTEEFCVTDNSQLESCTTKKFSEILPTFLPSWWVSDSQNGSAKLTIPESGFPEEQQQFRLGCVPKKTTQSPQANPSVKTEKEEGAQNTDASTSNCSVIVTVKASNFSSLASSIAPTAAVAGGAAALTGFLVGSF
glycan array binding signal (z-score) [1]: 1.86
glycan array binding signal (z-score) [2]: 1.71
glycan array binding signal (z-score) [3]: 0.016
glycan array binding signal (z-score) [4]: -0.753
glycan array binding signal (z-score) [5]: -0.105
glycan array binding signal (z-score) (Gal(a1-3)Gal): 0.351
glycan array binding signal (z-score) [6]: 0.006
glycan array binding signal (z-score) [7]: 0.436
glycan array binding signal (z-score) (Gal(a1-3)GalNAc): -0.288
glycan array binding signal (z-score) (Gal(b1-3)Gal(b1-4)GlcNAc): -0.549
glycan array binding signal (z-score) [8]: 1.28
glycan array binding signal (z-score) [9]: -0.558
glycan array binding signal (z-score) [10]: 3.04
glycan array binding signal (z-score) [11]: 2.32
glycan array binding signal (z-score) [12]: -0.096
glycan array binding signal (z-score) [13]: 0.169
glycan array binding signal (z-score) (Gal6S(b1-4)Glc6S): 4.38
glycan array binding signal (z-score) (GalNAc(a1-3)Gal): 0.054
glycan array binding signal (z-score) [14]: 0.375
glycan array binding signal (z-score) [15]: 0.807
glycan array binding signal (z-score) [16]: 13.7
glycan array binding signal (z-score) [17]: 1.44
glycan array binding signal (z-score) [18]: 2.13
glycan array binding signal (z-score) [19]: -0.808
glycan array binding signal (z-score) [20]: -0.177
glycan array binding signal (z-score) (Neu5Ac(a2-6)Gal): 0.288
glycan array binding signal (z-score) [21]: 0.103
glycan array binding signal (z-score) [22]: 0.403

B2: PitA (Streptococcus oralis), G3F8D8 (protein)
chain: MNIRFDFKKVQIIARRLVTLLAILFLCAPISLLNADSTTEPQTTLHKTITPISGQDDKYELSLDITSKLGTETQTDPLDVVLVADLSGSMQNQDVQSFDGRTISRIDALKNTLRGTNGRKGLIDTILSNSNNRLSMVGFGGKIDNKKVDQYWDGNKWRLFRPYWPYERMTKYYDGVSPWDDANTILGWSNNARAAKTAVYNMSIAGGNSIGTESGIGTGTNIGAGLTLANQLMGSARSNAKKVVILLSDGFANMVYDANGYTIYNYNNEDPNIETAPQWFWDRLNNNLNSLSYSLAPTLDGFYSIKFRYSNNVDSITSLQYYMRQHNASIPNEIFSANDEDQLRDSFKDITDKILPLGIHHVSIKDVLSKYVQLLPNGSSEFRVVKEKDGSSEILIENQVTFDTKTTSEGLVEVTAKFSPNYSLEDGARYVLKFTVTSSQEALDAIAGDKKLEAGDAEGSDVNKLYSNKGASVTYSYGIGNSQTKTKEYSDNPTFKPSDPLTVPVEVEWQGVTGARTVITADQPSNVELKLVQKNKNGGSDNQDYRKTNVNVSKNVSNETRNFEKVAKGYQYDLIAPDVPAFTKEIKNVGTESKPSFKVIYKQLPSLTIKKVLEAENNLNKEFRIKVKLTSPDSKPLNGTFGEITVVNGEAEIRVEKRKRWEGILSYLPRGTHYKVEEEAASTNGYHVTYENQEGDLNKDETSIVTNHKLPSLSVTKKVTGVFANLLKSFKITINIRDAQNSPLNGTYTATVNNKRTPLQFTNGRASIDLNKDQTIKIYGLPLDSHYTVEEESNSSRGYQVSYENQEGKLDGDKSATVTNNKNSVPETGVDFLSSTLMLGIILPLGGIFFTILLGYLVVHRRK
glycan array binding signal (z-score) (Kdn(a2-3)Gal(b1-4)Glc): -0.512
glycan array binding signal (z-score) [23]: 1.05
glycan array binding signal (z-score) (Man(a1-3)[Man(a1-6)]Man): -0.627
glycan array binding signal (z-score) [24]: -0.148
glycan array binding signal (z-score) [25]: 0.263
glycan array binding signal (z-score) [26]: 3.68
glycan array binding signal (z-score) [27]: -0.322
glycan array binding signal (z-score) (Neu5Ac(a2-6)Gal(b1-4)Glc): -0.522
glycan array binding signal (z-score) [28]: -0.302
glycan array binding signal (z-score) [29]: 0.537
glycan array binding signal (z-score) [30]: -0.463
glycan array binding signal (z-score) [31]: 0.179
glycan array binding signal (z-score) [32]: -0.641

Source: the supplement of paper PMC8728848
